Assay results reported in PubChem BioAssay (NCATS).
“And” between values parts separate entries of the source, which are not always exact repeats. Equal entries are not always repeated. Results filed as inconclusive are left out. Where a structure was tested more than once in an assay, its records may differ in their call. The source made the active and inactive calls. Unless noted, the call rests on the fitted dose curve; in most records, active means well fitted curve in the direction sought with a large enough effect; inconclusive means small, poorly fitted or top-dose-only effect, or another doubt; inactive means no such curve, though single readings can be large; an effect the other way counts as inactive or inconclusive.

What was measured:
[1] = Cellular Toxicity (caspase-3) H-4-II-E (AID 663);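 further: cells exposed to compound for 16 hr before readout; 0% = DMSO basal and 100% = 100 µM tamoxifen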
Summary of the method: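 Apoptosis induction is scored as increased luminescence from caspase 3/7 substrate cleavage in rat hepatoma H-4-II-E cells exposed to compound for 16 hr. Activity is scaled between DMSO and 100 uM tamoxifen.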

[2] = Cellular Toxicity (caspase-3) Hek293 (AID 664);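 further: cells exposed to compound for 16 h at 37 °C before readout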
Summary of the method: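 HEK293 cells in complete medium treated 16 h at 37 °C, then Caspase-Glo 3/7 luminescence read after 20 min at room temperature. Normalized to DMSO and 100 uM tamoxifen; AC50 from Hill fit of concentration-response.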

[3] = Cellular Toxicity (caspase-3) NIH 3T3 (AID 666);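 further: caspase signal read after 16 h compound exposure; 0% = DMSO basal and 100% = 100 µM tamoxifen stimulation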
Summary of the method: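 Mouse NIH 3T3 fibroblasts (1000/well) treated 16 h at 37 C; caspase-3/7 activity measured by Caspase-Glo 3/7 luminescence after 20 min. Normalized to DMSO and 100 uM tamoxifen; AC50 from Hill fits.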

[4] = Cellular Toxicity (caspase-3) Renal Proximal Tubule (AID 667);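 further: cells exposed to compound for 16 hours at 37 °C before detection; 0% = DMSO basal and 100% = 10 µM staurosporine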
Summary of the method: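 Freshly isolated primary rat kidney proximal tubule cells, 1000/well, treated 16 hr at 37 °C, then Caspase-Glo 3/7 luminescence after 1 hr. Normalized to DMSO and 10 uM staurosporine; AC50 from Hill fit.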

[5] = biological target: Guanine nucleotide-binding protein G(i) subunit alpha-1 (Homo sapiens) (UniProt P63096); experiment: qHTS Assay for Inhibitors of RGS12 GoLoco Motif Activity (Green Fluorophore) (AID 879);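 further: 0% = labeled peptide with Gαi1 and full inhibition = labeled peptide alone without protein; negative values mean loss of peptide binding seen as reduced polarization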
Summary of the method: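 Fluorescence polarization assay: 50 nM Gαi1 with 10 nM FITC-labeled RGS12 GoLoco peptide in 10 mM Tris pH 7.5, 150 mM NaCl, 0.1 mM GDP, 0.05% NP40, 10 min at room temperature with compound.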

[6] = biological target: Cytochrome P450 3A4 (Homo sapiens) (UniProt P08684); experiment: qHTS Assay for Activators of Cytochrome P450 3A4 (AID 885); further: nearly all actives have a fitted effect of over 65% in size
Summary of the method: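 Signal was normalized against complete inhibition by 57 uM ketoconazole. The reaction used 20nM CYP3A4 with 25uM Luciferin-PPXE, 10-min compound preincubation and a 60-min NADPH-supported step at RT.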

[7] = biological target: Cytochrome P450 2D6 (Homo sapiens) (UniProt P10635); experiment: qHTS Assay for Inhibitors and Substrates of Cytochrome P450 2D6 (AID 891); further: nearly all actives have a fitted effect of over 60% in size; further: potency means the concentration at half of the fitted maximal effect
Summary of the method: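 Human CYP2D6 (5 nM) with 30 uM Luciferin-ME EGE (at Km) in 100 mM KPO4, compound preincubated 10 min, then NADPH regeneration system for 60 min at room temperature. Luciferin read by luminescence; normalized to 1.43 uM quinidine.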

[8] = qHTS Assay for Identification of Small Molecule Agonists for Thrombopoietin (TPO) Signaling Pathway (AID 917); further: on the % scale 0 is the no-effect control and ±100 the full control effect
Summary of the method: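 Murine Ba/F3 cells expressing human TPO receptor and GPIIb-promoter luciferase, IL-3-starved overnight, given compound plus TPO at 26 pM (EC50). After 24 h at 37 C, 5% CO2, luminescence read.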

[9] = Cell Viability - LYMP2-001 (AID 921);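 further: series mostly up to about 92 µM; 0% = DMSO only and full inhibition = tetraoctylammonium bromide control wells; nearly all actives have a fitted effect of over 70% in size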
Summary of the method: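 Human lymphoblastoid LYMP2-001 cells, 2500 per well, in complete medium, treated 24 h at 37 C. Viability from cellular ATP by CellTiter-Glo luminescence; AC50 from Hill-equation fits of qHTS concentration-response.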

[10] = Confirmation and Secondary Assay for Modulators of Hemoglobin Beta Chain Splicing at IVS2 705 locus (AID 930);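 further: HeLa cells stably expressing the EGFP-705 splicing reporter; GFP fluorescence per well restored by corrected splicing of the IVS2-705 intron in EGFP; series mostly up to about 46 µM; % of control where 0% means no effect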
Summary of the method: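 Secondary splice-site specificity test uses HeLa expressing CMV-driven EGFP interrupted by IVS2-705; cells were treated 2 days at 37C with 500 nM antisense PNA as positive control.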

[11] = biological target: Pyruvate kinase (Leishmania mexicana) (UniProt Q27686); experiment: qHTS Validation Assay for Inhibitors of Leishmania Mexicana Pyruvate Kinase (AID 945);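 further: 0% = DMSO only neutral control wells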
Summary of the method: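 Read-out: luminescence from PKLight stop/detection reagent, data normalized to DMSO. Reaction: 0.2 nM E451W LmPYK, 0.5 mM PEP, 0.1 mM ADP, pH 7.2, 1 h room temperature.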

[12] = Confirmation and Secondary Assay for Modulators of Hemoglobin Beta Chain Splicing at IVS2 654 locus (AID 910);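 further: HeLa cells stably carrying EGFP split by mutant beta-globin IVS2-654 intron; per-well total GFP intensity by laser scanning cytometry after 2-day treatment; % of control where 0% means no effect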
Summary of the method: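 Readout: per-well total peak green fluorescence (488 nm ex, 500–520 nm em) from objects 5–250 µm, reflecting correct splicing of an EGFP-654 reporter. Compounds were applied for 2 days at 37 °C to overnight-plated HeLa EGFP-654 cells; controls were DMSO and 500 nM IVS2-654 PNA.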

[13] = qHTS Assay for Identification of Small Molecule Antagonists for Thrombopoietin (TPO) Signaling Pathway (AID 918); details: TPO-dependent cell signaling reporter, antagonist mode; further: potency means the concentration at half of the fitted maximal effect; nearly all actives have a fitted effect of over 60% in size
Summary of the method: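 Murine Ba/F3 cells expressing human TPO receptor and a Glycoprotein IIb promoter-luciferase reporter, IL-3-starved overnight, treated with compound plus TPO at EC50 (26 pM final). After 24 h at 37 C, luminescence read to detect inhibitors.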

[14] = biological target: Muscarinic acetylcholine receptor M1 (Rattus norvegicus) (UniProt P08482); experiment: qHTS Assay for Antagonists of Acetylcholine Muscarinic M1 Receptor: Measurement of IP-One Response (AID 944); further: nearly all actives have a fitted effect of over 75% in size; further: potency means the concentration at half of the fitted maximal effect
Summary of the method: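 CHO cells stably expressing rat M1, pretreated 10 min with compound, then stimulated 30 min with carbachol at EC80 (200 nM) in LiCl-containing buffer pH 7.4; IP1 accumulation read by HTRF competition (665/620 nm).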

[15] = biological target: Cytochrome P450 2C9 (Homo sapiens) (UniProt P11712); experiment: qHTS Assay for Inhibitors and Substrates of Cytochrome P450 2C9 (AID 883); further: nearly all actives have a fitted effect of over 60% in size; further: potency means the concentration at half of the fitted maximal effect
Summary of the method: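 Turnover of Luciferin-H (100uM, KM) by 10nM human CYP2C9 was measured over 60 min at 37C with NADPH regeneration; inhibitors and some substrates reduce luminescence. Data normalized to sulphaphenazole 57uM.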

[16] = biological target: Cytochrome P450 3A4 (Homo sapiens) (UniProt P08684); experiment: qHTS Assay for Inhibitors and Substrates of Cytochrome P450 3A4 (AID 884); further: series mostly up to about 57 µM; on the % scale 0 is the no-effect control and ±100 the full control effect; nearly all actives have a fitted effect of over 50% in size
Summary of the method: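 20 nM human CYP3A4 with 25 uM Luciferin-PPXE (at KM) in 200 mM KPO4, preincubated 10 min with compound; NADPH regeneration started a 60 min RT reaction. Luciferin detected by luminescence, normalized to 57 uM ketoconazole as full inhibition.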

[17] = qHTS Assay for Identification of Small Molecule Antagonists for NFkB Signaling Pathway (AID 895; active means well fitted inhibition curve with a large enough effect in the signal ratio, with a control signal flat, not every such curve was filed as active; the % refers to the signal ratio; further: potency means the concentration at half of the fitted maximal effect)
Summary of the method: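 Beta-lactamase reporter read-out (460 and 530 nm emission ratio, 405 nm excitation, 2 hrs substrate loading RT) after 5 hr stimulation with 10 pM TNF alpha in compound-treated NFkB-bla ME-180 cells in low-serum medium.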

[18] = biological target: Cytochrome P450 2C19 (Homo sapiens) (UniProt P33261); experiment: qHTS Assay for Inhibitors and Substrates of Cytochrome P450 2C19 (AID 899); further: nearly all actives have a fitted effect of over 60% in size; further: potency means the concentration at half of the fitted maximal effect
Summary of the method: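 Reactions contain 5nM enzyme, 10uM Luciferin-H EGE (KM) and 50mM KPO4; compound preincubates 10 min at 37C, NADPH regeneration starts turnover for 60 min. Luminescence after detection reagent gives activity.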

[19] = qHTS Assay for Identification of Small Molecule Agonists for Hypoxia Response Element Signaling Pathway (AID 914; active means well fitted activation curve with a large enough effect in the signal ratio, with a control signal flat, not every such curve was filed as active; the % refers to the signal ratio; further: % of control where 0% means no effect); details: ME-180 (cervical carcinoma) HRE-bla reporter, beta-lactamase ratio, CoCl2, 17 h; stronger effect = higher value
Summary of the method: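 qHTS titration; ME-180 HRE-bla cells; EC50 CoCl2 co-treatment, 17 h at 37 degrees Celsius; CCF4 dye, ex 405nm, em 460nm and 530nm; %Activity from ratio; AC50.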

[20] = biological target: Muscarinic acetylcholine receptor M1 (Rattus norvegicus) (UniProt P08482); experiment: qHTS Assay for Antagonists of Acetylcholine Muscarinic M1 Receptor: Kinetic Measurement of Intracellular Calcium Response (AID 943); further: nearly all actives have a fitted effect of over 75% in size; further: potency means the concentration at half of the fitted maximal effect
Summary of the method: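 CHO cells expressing rat M1 receptor, Fluo-4 loaded, preincubated 10 min with compound, then stimulated with EC80 carbachol (100 nM final). Kinetic calcium fluorescence over 4 min; response taken as peak over basal signal.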

Sequence of Muscarinic acetylcholine receptor M1 (Rattus norvegicus) (P08482 whole entry, looked up): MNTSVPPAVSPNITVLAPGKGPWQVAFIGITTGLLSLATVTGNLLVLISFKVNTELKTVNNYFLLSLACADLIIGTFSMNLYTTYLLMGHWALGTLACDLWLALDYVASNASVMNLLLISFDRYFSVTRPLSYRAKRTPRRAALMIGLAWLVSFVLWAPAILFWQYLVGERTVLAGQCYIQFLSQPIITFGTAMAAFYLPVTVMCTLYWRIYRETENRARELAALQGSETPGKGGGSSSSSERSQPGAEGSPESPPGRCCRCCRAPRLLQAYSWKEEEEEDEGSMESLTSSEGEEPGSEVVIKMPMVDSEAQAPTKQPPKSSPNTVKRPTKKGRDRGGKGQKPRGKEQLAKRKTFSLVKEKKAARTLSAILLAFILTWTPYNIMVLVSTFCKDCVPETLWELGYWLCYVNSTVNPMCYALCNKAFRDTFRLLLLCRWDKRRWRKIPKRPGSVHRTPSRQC
Sequence of Cytochrome P450 2C19 (Homo sapiens) (P33261 whole entry, looked up): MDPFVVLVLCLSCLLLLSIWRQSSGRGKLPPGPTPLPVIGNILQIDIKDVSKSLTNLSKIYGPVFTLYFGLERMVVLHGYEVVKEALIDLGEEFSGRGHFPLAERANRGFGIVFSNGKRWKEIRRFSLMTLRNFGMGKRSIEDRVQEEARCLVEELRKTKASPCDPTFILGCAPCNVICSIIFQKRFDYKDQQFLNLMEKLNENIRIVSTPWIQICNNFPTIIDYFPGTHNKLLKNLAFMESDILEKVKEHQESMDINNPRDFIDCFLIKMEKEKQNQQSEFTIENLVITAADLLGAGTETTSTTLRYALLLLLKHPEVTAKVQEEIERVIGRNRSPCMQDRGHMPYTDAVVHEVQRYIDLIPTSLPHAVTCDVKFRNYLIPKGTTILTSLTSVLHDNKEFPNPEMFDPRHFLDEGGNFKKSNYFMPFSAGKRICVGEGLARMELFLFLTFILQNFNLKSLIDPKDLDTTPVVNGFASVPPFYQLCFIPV
Sequence of Cytochrome P450 2C9 (Homo sapiens) (P11712 whole entry, looked up): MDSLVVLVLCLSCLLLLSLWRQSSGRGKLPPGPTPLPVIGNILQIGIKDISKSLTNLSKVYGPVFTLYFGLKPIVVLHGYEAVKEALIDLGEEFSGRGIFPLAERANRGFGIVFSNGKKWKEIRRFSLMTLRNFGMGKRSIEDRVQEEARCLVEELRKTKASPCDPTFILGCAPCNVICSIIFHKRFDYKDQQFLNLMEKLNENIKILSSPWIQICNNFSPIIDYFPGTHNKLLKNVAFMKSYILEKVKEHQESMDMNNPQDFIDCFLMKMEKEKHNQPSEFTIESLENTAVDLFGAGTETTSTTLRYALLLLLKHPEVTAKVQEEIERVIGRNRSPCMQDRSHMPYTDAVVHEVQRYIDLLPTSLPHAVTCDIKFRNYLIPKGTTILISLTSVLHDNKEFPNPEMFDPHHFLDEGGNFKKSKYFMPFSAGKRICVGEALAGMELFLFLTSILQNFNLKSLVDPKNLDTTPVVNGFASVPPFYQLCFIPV
Sequence of Cytochrome P450 3A4 (Homo sapiens) (P08684 whole entry, looked up): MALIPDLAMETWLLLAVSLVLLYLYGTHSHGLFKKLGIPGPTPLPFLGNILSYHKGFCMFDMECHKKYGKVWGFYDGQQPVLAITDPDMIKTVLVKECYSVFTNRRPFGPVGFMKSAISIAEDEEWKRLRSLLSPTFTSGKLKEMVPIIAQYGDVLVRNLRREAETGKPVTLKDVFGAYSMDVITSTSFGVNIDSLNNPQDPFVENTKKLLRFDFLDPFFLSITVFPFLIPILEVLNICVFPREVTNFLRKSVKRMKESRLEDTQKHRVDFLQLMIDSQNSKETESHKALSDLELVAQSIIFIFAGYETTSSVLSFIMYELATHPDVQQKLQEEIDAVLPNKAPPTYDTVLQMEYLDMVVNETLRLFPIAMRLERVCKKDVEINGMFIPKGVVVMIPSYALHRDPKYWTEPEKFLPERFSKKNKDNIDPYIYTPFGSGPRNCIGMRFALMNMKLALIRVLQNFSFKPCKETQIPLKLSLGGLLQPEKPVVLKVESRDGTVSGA
Sequence of Cytochrome P450 2D6 (Homo sapiens) (P10635 whole entry, looked up): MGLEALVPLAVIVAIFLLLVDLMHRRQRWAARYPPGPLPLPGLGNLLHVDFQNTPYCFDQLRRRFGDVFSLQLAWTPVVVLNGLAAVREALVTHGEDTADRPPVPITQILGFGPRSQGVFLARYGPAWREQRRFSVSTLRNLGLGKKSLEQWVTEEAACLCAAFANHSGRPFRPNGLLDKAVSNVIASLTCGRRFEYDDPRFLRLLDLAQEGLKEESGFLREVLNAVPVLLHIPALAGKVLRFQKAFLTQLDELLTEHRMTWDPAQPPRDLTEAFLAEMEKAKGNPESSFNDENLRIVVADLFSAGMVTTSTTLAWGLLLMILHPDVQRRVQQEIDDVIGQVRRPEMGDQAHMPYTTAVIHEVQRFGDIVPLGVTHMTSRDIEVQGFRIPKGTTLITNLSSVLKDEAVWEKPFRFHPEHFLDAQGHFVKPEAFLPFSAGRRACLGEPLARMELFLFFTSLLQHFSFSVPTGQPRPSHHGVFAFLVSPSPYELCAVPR
Sequence of Pyruvate kinase (Leishmania mexicana) (Q27686 2-499 E452W): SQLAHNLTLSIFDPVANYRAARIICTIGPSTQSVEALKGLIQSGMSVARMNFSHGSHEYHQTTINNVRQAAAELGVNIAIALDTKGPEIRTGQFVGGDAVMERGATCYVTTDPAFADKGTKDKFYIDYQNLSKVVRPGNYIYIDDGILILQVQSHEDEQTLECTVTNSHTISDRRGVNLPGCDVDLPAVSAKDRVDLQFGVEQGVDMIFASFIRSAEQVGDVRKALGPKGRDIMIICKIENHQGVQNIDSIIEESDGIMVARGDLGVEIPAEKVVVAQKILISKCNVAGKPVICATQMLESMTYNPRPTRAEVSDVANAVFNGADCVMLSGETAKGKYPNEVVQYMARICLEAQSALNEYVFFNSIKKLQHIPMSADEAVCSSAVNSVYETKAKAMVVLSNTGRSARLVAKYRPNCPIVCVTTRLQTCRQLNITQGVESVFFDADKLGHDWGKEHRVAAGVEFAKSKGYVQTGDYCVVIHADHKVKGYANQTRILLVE
Sequence of Guanine nucleotide-binding protein G(i) subunit alpha-1 (Homo sapiens) (P63096 whole entry, looked up): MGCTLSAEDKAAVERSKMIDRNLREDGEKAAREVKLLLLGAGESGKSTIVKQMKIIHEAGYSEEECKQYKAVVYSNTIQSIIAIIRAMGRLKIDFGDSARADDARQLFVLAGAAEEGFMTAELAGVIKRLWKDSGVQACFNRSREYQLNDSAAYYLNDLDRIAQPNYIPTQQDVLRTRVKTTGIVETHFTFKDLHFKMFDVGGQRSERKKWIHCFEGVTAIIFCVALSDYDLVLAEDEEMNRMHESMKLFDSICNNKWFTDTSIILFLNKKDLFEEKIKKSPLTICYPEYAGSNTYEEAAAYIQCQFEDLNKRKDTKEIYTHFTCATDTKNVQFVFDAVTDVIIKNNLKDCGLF

COc1ccc(CN(CCN(C)C)c2ccccn2)cc1
active: Potency [7] 501 nM and 126 nM
inactive: outcome [1] | outcome [2] | outcome [3] | outcome [4] | Potency [5] | Potency [6] | outcome [8] | outcome [9] | outcome [10] | Potency [11]

Nc1ncn([C@@H]2O[C@H](CO)[C@@H](O)[C@H]2O)c(=O)n1
inactive: outcome [1] | outcome [2] | outcome [3] | outcome [4] | Potency [5] | outcome [12] | outcome [10] | Potency [14] | Potency [11]
active: Potency [13] 3.16 µM

NC(=O)N1c2ccccc2C=Cc2ccccc21
inactive: outcome [1] | outcome [2] | outcome [3] | outcome [4] | Potency [5] | Potency [15] | outcome [16] | Potency [7] | Potency [17] | Potency [18] | activation [19] -7.9% and -9.09% and -6.88% | outcome [8] | outcome [9] | outcome [10] | Potency [11]

COc1cc2c(cc1OC)-c1cc(=Nc3c(C)cc(C)cc3C)n(C)c(=O)n1CC2
active: Potency [15] 1.26 µM | Potency [17] 5.62 µM
inactive: Potency [5] | Potency [6] | Potency [11]

O=c1[nH]c(=O)n([C@H]2C[C@H](O)[C@@H](CO)O2)cc1Br
inactive: outcome [1] | outcome [2] | outcome [3] | outcome [4] | Potency [5] | outcome [16] | Potency [17] | outcome [8] | outcome [9] | Potency [20] | Potency [11]

Brc1c(NC2=NCCN2)ccc2nccnc12
inactive: Potency [5] | Potency [15] | Potency [6] | Potency [17] | Potency [18] | outcome [8] | Potency [11]

CC(C)NNC(=O)c1ccncc1
inactive: Potency [5] | outcome [16] | outcome [12] | outcome [8] | outcome [10] | Potency [11]

CCCCOCCOCCOCc1cc2c(cc1CCC)OCO2
inactive: outcome [1] | outcome [2] | outcome [3] | outcome [4] | outcome [9]

CC(=O)Nc1nnc(S(N)(=O)=O)s1
inactive: Potency [5] | Potency [15] | outcome [16] | Potency [7] | Potency [17] | Potency [18] | activation [19] 10.9% and -10.2% and -6.49% | outcome [8] | outcome [10] | Potency [11]

CN(C)C(=O)Oc1ccc[n+](C)c1
inactive: Potency [5] | outcome [16] | outcome [12] | outcome [8] | outcome [10] | Potency [11]

Cc1nc2ccccn2c(=O)c1CCN1CCC(C(=O)c2ccc(F)cc2)CC1
active: Potency [14] 8.91 µM
inactive: Potency [5] | Potency [15] | Potency [6] | Potency [17] | Potency [18] | outcome [10] | Potency [11]

CC1=NS(=O)(=O)c2cc(Cl)ccc2N1
inactive and 7.94 µM (active): Potency [7]
inactive: Potency [5] | Potency [15] | Potency [6] | Potency [18] | outcome [8] | outcome [10] | Potency [11]

CCn1cc(C(=O)O)c(=O)c2cc3c(cc21)OCO3
inactive: Potency [5] | outcome [16] | outcome [8] | outcome [10] | Potency [14] | Potency [11]

O=C(CCCN1CCC(O)(c2cccc(C(F)(F)F)c2)CC1)c1ccc(F)cc1
inactive: Potency [5]

NC(N)=NC(=O)Cc1c(Cl)cccc1Cl
inactive: Potency [5] | Potency [15] | Potency [6] | outcome [8] | Potency [14] | Potency [11]
active: Potency [7] 126 nM | Potency [18] 0.251 µM

CCCN(CCC)CCc1cccc2c1CC(=O)N2
active: Potency [20] 17.8 µM
inactive: Potency [5] | outcome [16] | outcome [8] | outcome [10] | Potency [11]

COC(=O)[C@H]1[C@H]2C[C@@H]3c4[nH]c5cc(OC)ccc5c4CCN3C[C@H]2C[C@@H](OC(=O)c2cc(OC)c(OC)c(OC)c2)[C@@H]1OC
inactive: outcome [2] | outcome [3] | outcome [4] | Potency [5] | Potency [6] | outcome [9] | Potency [11]
active: Potency [13] 31.6 µM | Potency [14] 8.91 µM

CN1CCN(C2=Nc3ccccc3Oc3ccc(Cl)cc32)CC1
inactive: Potency [5] | Potency [6] | Potency [17] | outcome [8] | outcome [10] | Potency [11]
active: Potency [20] 0.282 µM | Potency [14] 3.16 µM
